Results filed as inconclusive are left out. Entries that show only a call come without a potency. Calls of active or inactive are those of the source. Calls follow the shape of the dose curve; as a rule, active = well fitted inhibition curve with a large enough effect; inconclusive = small, poorly fitted or top-dose-only effect; inactive = flat fitted curve, though single readings scatter.
Biological target: Calcium and integrin-binding protein 1 (Homo sapiens) (UniProt Q99828)
Experiment: Primary qHTS for Identification of Calcium Integrin Binding Protein 1 (CIB1) Competitor (AID 1508620); also: top concentration of the series differs between compounds
Summary of the method: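 Fluorescence polarization competition: GST-tagged CIB1 (1 uM final) preincubated with compound 15 min at room temperature, then FITC-labelled alphaIIb peptide (100 nM final) added. After 15 min at room temperature, polarization read at Ex 480/Em 540.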

Calcium and integrin-binding protein 1 (Homo sapiens), sequence (Q99828 whole entry, looked up): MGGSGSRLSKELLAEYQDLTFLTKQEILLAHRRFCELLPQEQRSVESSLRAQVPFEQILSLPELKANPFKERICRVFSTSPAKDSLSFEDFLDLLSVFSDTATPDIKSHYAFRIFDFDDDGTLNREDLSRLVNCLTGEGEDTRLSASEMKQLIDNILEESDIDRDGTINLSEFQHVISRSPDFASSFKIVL

| Structure (SMILES) | Potency |
| --- | --- |
| Cc1nc2c(C(F)(F)F)cccc2nc1-c1ccc(-c2cccc(S(C)(=O)=O)c2)cc1 | inactive |
| c1cc(NC2CCNCC2)nc(-c2cnc3ccccn23)c1 | inactive |
| COc1ccc(CCCN2CCC(COC(c3ccccc3)c3ccccc3)CC2)cc1 | inactive |
| COc1ccc2c(NC(=O)Nc3cccc(C(F)(F)F)n3)ccnc2c1 | inactive |
| COCC(c1ccc(C(F)(F)F)cc1)N1CCN(C2(C)CCN(C(=O)c3c(C)ncnc3C)CC2)CC1C (stereo unspecified) | inactive |
| C/C=C\NC(=O)C1NC(=O)C(CC(N)=O)NC(=O)C(NC(=O)C(=O)C(C)CC)Cc2ccc(O)c(c2)-c2cccc3c2NC(=O)C3(O)C1O (stereo unspecified) | inactive |
| CC1(C)CC[C@]23CO[C@@]4(CCC5[C@@]6(C)CC[C@H](O[C@@H]7OC[C@H](O[C@@H]8O[C@H](CO)[C@@H](O)[C@H](O)[C@H]8O[C@@H]8OC[C@@H](O)[C@H](O)[C@H]8O)[C@H](O)[C@H]7O)[C@@](C)(CO)C6CC[C@@]5(C)[C@]4(C)CC2=O)[C@@H]3C1 (stereo partly specified) | inactive |
| C/C=C(\C)C(=O)OC1C(C)C2(O)C(C=C(CO)CC3(O)C(=O)C(C)=CC32)C2C(C)(C)C12OC(=O)C(C)C (stereo unspecified) | inactive |
| CC#CC(=O)Nc1ccc2ncnc(Nc3cccc(Br)c3)c2c1 | inactive |
| O=S(=O)(NCc1ccccn1)c1ccc(Br)c2ccccc12 | inactive |
| O=C(Nc1cnc(Cl)nc1)c1ccc(F)c(F)c1 | inactive |
| COc1cc(-n2cnc3cc(-c4ccc(Cl)cc4)sc3c2=O)ccc1OCCN1CCCC1 | inactive |
| CC(C)Oc1ccc(-c2cnc3c(-c4ccnc5ccccc45)cnn3c2)cc1 | inactive |
| COc1ccc(CN2CCN(C(=O)CCNC(=O)c3ccc(C(C)(C)C)cc3)CC2)cc1 | inactive |
| O=C(Nc1ccc(C(O)(C(F)(F)F)C(F)(F)F)cc1)c1ccc(C(F)(F)F)cc1 | inactive |
| CC(=O)OC1[C@H]2[C@@H](C[C@@H](C)[C@@H]3C=CC(=O)[C@@]13C)OC(=O)[C@@H]2C (stereo partly specified) | inactive |
| Cc1cc2c(cc1N1C(=O)c3cccc4c(CCCO)ccc(c34)C1=O)n(C)c(=O)n2C | inactive |
| C=C1CC2OC(=O)C(=C)C2C(O)/C=C(\C)CCC1O (stereo unspecified) | inactive |

| Structure (SMILES) | Potency |
| --- | --- |
| CNCCN1CCC(c2cc(CN(C)C(=O)c3cccc(Oc4ccccc4)c3)ccn2)CC1 | inactive |
| FC(F)(F)c1ccccc1-c1cc(C(F)(F)F)c2nc(C3=NOC4(CCCCC4)C3)[nH]c2c1 | inactive |
| CC(=O)c1ccc2c(c1)[C@H](NC(=O)c1ccc(F)c(Cl)c1)[C@H](O)C(C)(C)O2 | inactive |
| CC1CCC/C=C/C(=O)c2c(O)cc(O)cc2CC(=O)O1 (stereo unspecified) | inactive |
| C=CC(C)(C)c1[nH]c2ccccc2c1C[C@@H]1NC(=O)[C@H](C)NC1=O | inactive |
| COC(=O)c1ccc(N2CCN(C)CC2)c(NC(=O)c2cccc(OC)c2)c1 | inactive |
| CC(C)CCNC(=O)[C@H](CC(C)C)NC(=O)[C@H]1O[C@@H]1C(=O)O | inactive |
| CC(=O)OC[C@]12[C@H](OC(C)=O)C(=O)[C@@H]3[C@@H](O)[C@@]14O[C@@]3(C)COC(=O)c1cccnc1[C@@H](C)[C@H](C)C(=O)O[C@@H]([C@H](O)[C@@H]2OC(C)=O)[C@]4(C)O | inactive |
| Nc1nc2c(ncn2C2OC3COP(=O)(O)OC3C2O)c(=O)[nH]1 (stereo unspecified) | inactive |
| O=C(Nc1nc2cc(C(F)(F)F)cc(NC3CC3)n2n1)c1cccnc1 | inactive |
| CC(=O)O[C@@H]1C[C@@]23C[C@@]24CC[C@H](O[C@@H]2OC[C@H](O)[C@H](O)[C@H]2O)C(C)(C)[C@@H]4CC[C@H]3[C@]2(C)[C@@H](O)C34O[C@H](C[C@@H](C)[C@@H]3[C@@]12C)[C@@H](C(C)(C)O)O4 | inactive |
| C=C(C)[C@@H]1CC[C@]2(C(=O)O)CC[C@]3(C(=O)O)[C@H](CCC4[C@@]5(C)CCC(=O)C(C)(C)C5CC[C@]43C)C12 (stereo partly specified) | inactive |
| CCC(=C(c1ccc(OCCN2CCCC2)cc1)c1ccc(OCCN2CCCC2)cc1)c1ccccc1 | inactive |
| C=C1C(=O)O[C@@H]2/C=C(\CO)CC/C=C(\CO)[C@H](OC(C)=O)C(OC(=O)C(C)CC)C12 (stereo partly specified) | inactive |
| CC[N+]1(C/C2=C/CCCCCC2)CCC(NC(=O)C2c3cc(Cl)ccc3Oc3ccc(Cl)cc32)CC1 (stereo unspecified) | inactive |
| CC(C)(O)c1ccc2c(c1)ncn2-c1cccc(-c2ccccc2C#N)c1 | inactive |
| CCNc1nc(Nc2cc(F)c(C(=O)N3CCOCC3)cc2OC)ncc1C(F)(F)F | inactive |
| Cn1c(=O)c2c(ncn2Cc2ccc(C(C)(C)C)cc2)n(C)c1=O | inactive |
